# Assay results as given in article PMC11062922 (Nature Chemical Biology, 2023).
# Read-outs that look alike come from different tables or passages of the source.
# Assays:
# Parameters in all cases: species or system human, MV4-11 + K-562 + COLO205 + SK-N-BE2 + OVCAR-8
# ACVR1B = details: read-out: apparent Kd, n = 1
# CIT = details: read-out: apparent Kd; compound concentrations:100 nM and 1000 nM (sheet 'Samples'); n = 1
# CSNK1D = details: read-out: apparent Kd; compound concentrations:100 nM and 1000 nM (sheet 'Samples'); n = 1
# CSNK1E = details: read-out: apparent Kd; compound concentrations:100 nM and 1000 nM (sheet 'Samples'); n = 1
# MAP4K2 = details: read-out: apparent Kd; compound concentrations:100 nM and 1000 nM (sheet 'Samples'); n = 1
# MAPK14 = details: read-out: apparent Kd, n = 1
# PKN3 = details: read-out: apparent Kd; compound concentrations:100 nM and 1000 nM (sheet 'Samples'); n = 1
# PRKD2 = details: read-out: apparent Kd; compound concentrations:100 nM and 1000 nM (sheet 'Samples'); n = 1
# PRKD3 = details: read-out: apparent Kd; compound concentrations:100 nM and 1000 nM (sheet 'Samples'); n = 1
# RIPK2 = details: read-out: apparent Kd, n = 1
# TESK2 = details: read-out: apparent Kd; compound concentrations:100 nM and 1000 nM (sheet 'Samples'); n = 1
# TGFBR2 = details: read-out: apparent Kd; compound concentrations:100 nM and 1000 nM (sheet 'Samples'); n = 1
# ACVR1 = details: read-out: apparent Kd; compound concentrations: 100 nM and 1000 nM (sheet 'Samples'), CATDS: 0.77187058261615105; n = 1
# ACVR2B = details: read-out: apparent Kd, compound concentrations: 100 nM and 1000 nM (sheet 'Samples'), n = 1
# ADRBK1 = details: read-out: apparent Kd; compound concentrations: 100 nM and 1000 nM (sheet 'Samples'), CATDS: 7.2370560484510002E-2; n = 1
# BMPR1A = details: read-out: apparent Kd; compound concentrations: 100 nM and 1000 nM (sheet 'Samples'), CATDS: 0.17247820312197201; n = 1
# BMPR1B = details: read-out: apparent Kd; compound concentrations: 100 nM and 1000 nM (sheet 'Samples'), CATDS: 0.14495542747652801; n = 1
# TGFBR1 = details: read-out: apparent Kd, compound concentrations: 100 nM and 1000 nM (sheet 'Samples'), n = 1
# ZAK = details: read-out: apparent Kd; compound concentrations: 100 nM and 1000 nM (sheet 'Samples'), CATDS: 6.5320579429353404E-2; n = 1
# ADCK3 = details: read-out: apparent Kd; compound concentrations: 100 nM and 1000 nM (sheet 'Samples'), CATDS: 4.7719442951788302E-2; n = 1
# BCR = details: read-out: apparent Kd; compound concentrations: 100 nM and 1000 nM (sheet 'Samples'), CATDS: 9.2768545935790703E-2; n = 1
# CSNK1G1 = details: read-out: apparent Kd; compound concentrations: 100 nM and 1000 nM (sheet 'Samples'), CATDS: 3.1181891791675201E-2; n = 1
# DCTPP1 = details: read-out: apparent Kd; compound concentrations: 100 nM and 1000 nM (sheet 'Samples'), CATDS: 3.3773682420650999E-2; n = 1
# DDR1 = details: read-out: apparent Kd; compound concentrations: 100 nM and 1000 nM (sheet 'Samples'), CATDS: 4.4560789756538197E-2; n = 1
# FLT4 = details: read-out: apparent Kd; compound concentrations: 100 nM and 1000 nM (sheet 'Samples'), CATDS: 0.117719858007404; n = 1
# GAK = details: read-out: apparent Kd; compound concentrations: 100 nM and 1000 nM (sheet 'Samples'), CATDS: 0.134261211287381; n = 1
# MAPKAPK2 = details: read-out: apparent Kd; compound concentrations: 100 nM and 1000 nM (sheet 'Samples'), CATDS: 3.6359622105698597E-2; n = 1
# PDGFRB = details: read-out: apparent Kd; compound concentrations: 100 nM and 1000 nM (sheet 'Samples'), CATDS: 3.2777041424413303E-2; n = 1
# PIK3CD = details: read-out: apparent Kd; compound concentrations: 100 nM and 1000 nM (sheet 'Samples'), CATDS: 7.8466162037350698E-2; n = 1
# PIM2 = details: read-out: apparent Kd; compound concentrations: 100 nM and 1000 nM (sheet 'Samples'), CATDS: 3.2827495568097498E-2; n = 1
# PRKAG1 = details: read-out: apparent Kd; compound concentrations: 100 nM and 1000 nM (sheet 'Samples'), CATDS: 0.117727250561146; n = 1
# RET = details: read-out: apparent Kd; compound concentrations: 100 nM and 1000 nM (sheet 'Samples'), CATDS: 0.121628255608471; n = 1
# RIPK3 = details: read-out: apparent Kd; compound concentrations: 100 nM and 1000 nM (sheet 'Samples'), CATDS: 3.5551158882109302E-2; n = 1
# SLK = details: read-out: apparent Kd; compound concentrations: 100 nM and 1000 nM (sheet 'Samples'), CATDS: 3.3864807637991101E-2; n = 1
# STK10 = details: read-out: apparent Kd; compound concentrations: 100 nM and 1000 nM (sheet 'Samples'), CATDS: 3.2932221087981599E-2; n = 1
# [1] = compound concentrations:100 nM and 1000 nM (sheet 'Samples')
compound,measurement,setting,value
Cc1cccc(-c2nc(Nc3ccncc3)c3ccccc3n2)n1 [GW855857X],potency estimated from few doses,ACVR1B; [1],0.502 nM
same,potency estimated from few doses,CIT,1120 nM
same,potency estimated from few doses,CSNK1D,897 nM
same,potency estimated from few doses,CSNK1E,1190 nM
same,potency estimated from few doses,MAP4K2,1630 nM
same,potency estimated from few doses,MAPK14; [1],1470 nM
same,potency estimated from few doses,PKN3,75.5 nM
same,potency estimated from few doses,PRKD2,3.39 nM
same,potency estimated from few doses,PRKD3,6.73 nM
same,potency estimated from few doses,RIPK2; [1],590 nM
same,potency estimated from few doses,TESK2,1340 nM
same,potency estimated from few doses,TGFBR2,855 nM
COc1cc(-c2cncc(-c3cnn(C4CCNCC4)c3)c2)cc(OC)c1OC [K05908],potency estimated from few doses,"ACVR1B; compound concentrations: 100 nM and 1000 nM (sheet 'Samples'), CATDS: 0.127263158539664",93.1 nM
same,potency estimated from few doses,ACVR1,1.97 nM
same,potency estimated from few doses,ACVR2B; CATDS: 7.0258773018851195E-2,1360 nM
same,potency estimated from few doses,ADRBK1,1110 nM
same,potency estimated from few doses,BMPR1A,42.3 nM
same,potency estimated from few doses,BMPR1B,65 nM
same,potency estimated from few doses,"RIPK2; compound concentrations: 100 nM and 1000 nM (sheet 'Samples'), CATDS: 0.16221198549174301",49 nM
same,potency estimated from few doses,TGFBR1; CATDS: 0.103891234408396,181 nM
same,potency estimated from few doses,ZAK,2410 nM
Cl.c1ccc(-c2ccc3c(Nc4ccc5[nH]ccc5c4)ccnc3c2)nc1 [GW440138A],potency estimated from few doses,"ACVR1B; compound concentrations: 100 nM and 1000 nM (sheet 'Samples'), CATDS: 4.6786491220556801E-2",481 nM
same,potency estimated from few doses,ACVR2B; CATDS: 8.2353092384730597E-2,119 nM
same,potency estimated from few doses,ADCK3,453 nM
same,potency estimated from few doses,BCR,94.2 nM
same,potency estimated from few doses,CSNK1G1,2210 nM
same,potency estimated from few doses,DCTPP1,1520 nM
same,potency estimated from few doses,DDR1,558 nM
same,potency estimated from few doses,FLT4,62.1 nM
same,potency estimated from few doses,GAK,50.4 nM
same,potency estimated from few doses,"MAPK14; compound concentrations: 100 nM and 1000 nM (sheet 'Samples'), CATDS: 3.4656065329692502E-2",1360 nM
same,potency estimated from few doses,MAPKAPK2,1130 nM
same,potency estimated from few doses,PDGFRB,1740 nM
same,potency estimated from few doses,PIK3CD,131 nM
same,potency estimated from few doses,PIM2,1730 nM
same,potency estimated from few doses,PRKAG1,62.1 nM
same,potency estimated from few doses,RET,58.9 nM
same,potency estimated from few doses,"RIPK2; compound concentrations: 100 nM and 1000 nM (sheet 'Samples'), CATDS: 9.1819090008616905E-2",96 nM
same,potency estimated from few doses,RIPK3,1230 nM
same,potency estimated from few doses,SLK,1500 nM
same,potency estimated from few doses,STK10,1700 nM
same,potency estimated from few doses,TGFBR1; CATDS: 3.3353996137348303E-2,1610 nM
